{"source": "the supplement of paper PMC8728848", "assay_in_all_cases": "glycan array binding signal (z-score within array); higher = stronger binding", "settings_in_all_cases": "glycan notation: IUPAC condensed, linker removed", "key": {"[1]": {"target": "Fuc(a1-2)Gal(b1-3)GalNAc(b1-4)[Neu5Ac(a2-3)]Gal(b1-4)Glc", "how_it_was_run": "(§1)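 Glycan array data were curated from 3228 arrays in the Consortium for Functional Glycomics database and kept only where the protein sequence was available. Glycan names were converted to IUPAC-condensed notation, and columns mapping to the same glycan were averaged. The binding signal is a within-array Z-score, averaged across arrays of the same protein sequence at different concentrations or buffers and across linkers. Negative Z-scores can be read as non-binding.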"}, "Fuc(a1-2)Gal(b1-3)GlcNAc": {"target": "Fuc(a1-2)Gal(b1-3)GlcNAc", "how_it_was_run": "as §1"}, "Fuc(a1-2)Gal(b1-4)GlcNAc": {"target": "Fuc(a1-2)Gal(b1-4)GlcNAc", "how_it_was_run": "as §1"}, "[2]": {"target": "Fuc(a1-2)Gal(b1-4)[Fuc(a1-3)]GlcNAc(b1-3)Gal(b1-4)[Fuc(a1-3)]GlcNAc", "how_it_was_run": "as §1"}, "[3]": {"target": "Fuc(a1-3)[Gal(b1-4)]GlcNAc(b1-2)Man(a1-3)[Fuc(a1-3)[Gal(b1-4)]GlcNAc(b1-2)Man(a1-6)]Man(b1-4)GlcNAc(b1-4)GlcNAc", "how_it_was_run": "as §1"}, "[4]": {"target": "Gal(a1-4)Gal(b1-4)GlcNAc(b1-3)Gal(b1-4)Glc", "how_it_was_run": "as §1"}, "[5]": {"target": "Gal(b1-4)GlcNAc(b1-3)[Gal(b1-4)GlcNAc(b1-6)]Gal(b1-4)GlcNAc", "how_it_was_run": "as §1"}, "[6]": {"target": "Gal(b1-4)GlcNAc(b1-6)GalNAc", "how_it_was_run": "as §1"}, "Gal3S(b1-4)GlcNAc6S": {"target": "Gal3S(b1-4)GlcNAc6S", "how_it_was_run": "as §1"}, "[7]": {"target": "GalNAc(b1-3)Gal(a1-4)Gal(b1-4)GlcNAc", "how_it_was_run": "as §1"}, "[8]": {"target": "GlcNAc(a1-3)Gal(b1-4)GlcNAc", "how_it_was_run": "as §1"}, "[9]": {"target": "GlcNAc(a1-6)Gal(b1-4)GlcNAc", "how_it_was_run": "as §1"}, "Kdn(a2-6)Gal(b1-4)GlcNAc": {"target": "Kdn(a2-6)Gal(b1-4)GlcNAc", "how_it_was_run": "as §1"}, "[10]": {"target": "Man(a1-2)Man(a1-3)[Man(a1-2)Man(a1-6)]Man(a1-6)[Man(a1-2)Man(a1-2)Man(a1-3)]Man(b1-4)GlcNAc(b1-4)GlcNAc", "how_it_was_run": "as §1"}, "[11]": {"target": "Man(a1-2)Man(a1-6)[Man(a1-3)]Man(a1-6)[Man(a1-2)Man(a1-2)Man(a1-3)]Man", "how_it_was_run": "as §1"}, "[12]": {"target": "Man(a1-2)Man(a1-6)[Man(a1-3)]Man(a1-6)[Man(a1-2)Man(a1-2)Man(a1-3)]Man(b1-4)GlcNAc(b1-4)GlcNAc", "how_it_was_run": "as §1"}, "Man(a1-3)[Man(a1-6)]Man": {"target": "Man(a1-3)[Man(a1-6)]Man", "how_it_was_run": "as §1"}, "[13]": {"target": "Man(a1-3)[Man(a1-6)]Man(a1-6)[Man(a1-2)Man(a1-3)]Man(b1-4)GlcNAc(b1-4)GlcNAc", "how_it_was_run": "as §1"}, "[14]": {"target": "Neu5Ac(a2-3)Gal(b1-3)[Neu5Ac(a2-3)Gal(b1-4)]GlcNAc", "how_it_was_run": "as §1"}, "[15]": {"target": "Neu5Ac(a2-3)Gal(b1-4)GlcNAc(b1-2)Man(a1-3)[GlcNAc(b1-2)Man(b1-4)GlcNAc(b1-2)Man(a1-6)]Man(b1-4)GlcNAc(b1-4)GlcNAc", "how_it_was_run": "as §1"}, "[16]": {"target": "Neu5Ac(a2-3)Gal(b1-4)GlcNAc(b1-3)GalNAc", "how_it_was_run": "as §1"}, "[17]": {"target": "Neu5Ac(a2-3)Gal(b1-4)[Fuc(a1-3)]GlcNAc(b1-3)Gal", "how_it_was_run": "as §1"}, "[18]": {"target": "Neu5Ac(a2-3)Gal(b1-4)[Fuc(a1-3)]GlcNAc(b1-6)[Neu5Ac(a2-3)Gal(b1-3)]GalNAc", "how_it_was_run": "as §1"}, "[19]": {"target": "Neu5Ac(a2-6)Gal(b1-4)GlcNAc(b1-3)Gal(b1-3)GlcNAc", "how_it_was_run": "as §1"}, "[20]": {"target": "Neu5Ac(a2-6)Gal(b1-4)GlcNAc(b1-3)Gal(b1-4)[Fuc(a1-3)]GlcNAc(b1-3)Gal(b1-4)[Fuc(a1-3)]GlcNAc", "how_it_was_run": "as §1"}, "Neu5Ac(a2-8)Neu5Ac": {"target": "Neu5Ac(a2-8)Neu5Ac", "how_it_was_run": "as §1"}, "[21]": {"target": "Neu5Ac(a2-8)Neu5Ac(a2-8)Neu5Ac", "how_it_was_run": "as §1"}, "[22]": {"target": "Neu5Ac(b2-6)Gal(b1-4)GlcNAc", "how_it_was_run": "as §1"}}, "note": "The full list was thinned out, with the strongest signals kept by preference.", "data": [{"binder": "Ficolin B (Rattus norvegicus), P57756 (protein) MVLGSAALFVLSLCVTELTLHAADTCPEVKVLDLEGSNKLTILQGCPGLPGALGPKGEAGAKGDRGESGLPGHPGKAGPTGPKGDRGEKGVRGEKGDTGPSQSCATGPRTCKELLTRGYFLTGWYTIYLPDCRPLTVLCDMDTDGGGWTVFQRRIDGTVDFFRDWTSYKQGFGSQLGEFWLGNDNIHALTTQGTNELRVDLADFDGNHDFAKYSSFQIQGEAEKYKLILGNFLGGGAGDSLTSQNNMLFSTKDQDNDQGSSNCAVRYHGAWWYSDCHTSNLNGLYLRGLHKSYANGVNWKSWKGYNYSYKVSEMKVRLI", "values": [{"measurement": "glycan array binding signal (z-score)", "setting": "[1]", "value": -0.165}, {"measurement": "glycan array binding signal (z-score)", "setting": "Fuc(a1-2)Gal(b1-3)GlcNAc", "value": -0.197}, {"measurement": "glycan array binding signal (z-score)", "setting": "Fuc(a1-2)Gal(b1-4)GlcNAc", "value": -0.192}, {"measurement": "glycan array binding signal (z-score)", "setting": "[2]", "value": -0.205}, {"measurement": "glycan array binding signal (z-score)", "setting": "[3]", "value": -0.214}, {"measurement": "glycan array binding signal (z-score)", "setting": "[4]", "value": -0.169}, {"measurement": "glycan array binding signal (z-score)", "setting": "[5]", "value": 1.56}, {"measurement": "glycan array binding signal (z-score)", "setting": "[6]", "value": -0.085}, {"measurement": "glycan array binding signal (z-score)", "setting": "Gal3S(b1-4)GlcNAc6S", "value": -0.2}, {"measurement": "glycan array binding signal (z-score)", "setting": "[7]", "value": -0.2}, {"measurement": "glycan array binding signal (z-score)", "setting": "[8]", "value": -0.127}, {"measurement": "glycan array binding signal (z-score)", "setting": "[9]", "value": 0.051}, {"measurement": "glycan array binding signal (z-score)", "setting": "Kdn(a2-6)Gal(b1-4)GlcNAc", "value": -0.209}, {"measurement": "glycan array binding signal (z-score)", "setting": "[10]", "value": -0.224}, {"measurement": "glycan array binding signal (z-score)", "setting": "[11]", "value": -0.212}, {"measurement": "glycan array binding signal (z-score)", "setting": "[12]", "value": -0.18}, {"measurement": "glycan array binding signal (z-score)", "setting": "Man(a1-3)[Man(a1-6)]Man", "value": -0.166}, {"measurement": "glycan array binding signal (z-score)", "setting": "[13]", "value": -0.182}, {"measurement": "glycan array binding signal (z-score)", "setting": "[14]", "value": 3.17}, {"measurement": "glycan array binding signal (z-score)", "setting": "[15]", "value": 5.65}, {"measurement": "glycan array binding signal (z-score)", "setting": "[16]", "value": -0.192}, {"measurement": "glycan array binding signal (z-score)", "setting": "[17]", "value": 0.01}, {"measurement": "glycan array binding signal (z-score)", "setting": "[18]", "value": 0.019}, {"measurement": "glycan array binding signal (z-score)", "setting": "[19]", "value": 0.054}, {"measurement": "glycan array binding signal (z-score)", "setting": "[20]", "value": -0.204}, {"measurement": "glycan array binding signal (z-score)", "setting": "Neu5Ac(a2-8)Neu5Ac", "value": 3.73}, {"measurement": "glycan array binding signal (z-score)", "setting": "[21]", "value": 2.69}, {"measurement": "glycan array binding signal (z-score)", "setting": "[22]", "value": 8.52}]}]}
